# PubChem BioAssay
# Calls of active or inactive are those of the source.
# How the values were obtained:
# [1] = small molecules captured by biotinylated probe aFSTL3 – biochemical, small-molecule microarray, fluorescence 635/667, stem cell growth factor project, primary screen (AID 1064); settings: higher = more signal;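 further: measures binding of the biotinylated anti-FSTL3 antibody to printed compounds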
# [2] = binders from COS7 lysate, DM2A8 probe, primary screen, torsin A project, cell lysate, small-molecule microarray, fluorescence 635/667 (AID 1065); settings: higher = more signal, COS7 lysate expressing mutant human TOR1A
# [3] = small molecules captured by biotinylated probe aFGF2 – biochemical, small-molecule microarray, fluorescence 635/667, stem cell growth factor project, primary screen (AID 1067); settings: higher = more signal;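 further: measures binding of biotinylated aFGF2 protein to printed compounds on slides; z-score merges feature fluorescence and signal-to-noise across triplicate slides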
# [4] = small molecules captured by biotinylated probe aFGF10 – biochemical, small-molecule microarray, fluorescence 635/667, stem cell growth factor project, primary screen (AID 1071); settings: higher = more signal;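 further: score merges 667 nm spot intensity and signal to noise from triplicate slides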
# [5] = target: Neurogenic locus notch homolog protein 2 (Homo sapiens) (UniProt Q04721); assay: small molecules binding Notch2 protein – biochemical, small-molecule microarray, 635 nm fluorescence, stem cell growth factors, primary screen (AID 1073); settings: higher = more signal
# [6] = target: Pro-neuregulin-1, membrane-bound isoform (Homo sapiens) (UniProt Q02297); assay: small molecules binding neuregulin-1 protein – biochemical, small-molecule microarray, fluorescence 635/667, psychiatric disease protein project, primary screen (AID 1075); settings: NRG1 binding, 635 nm fluorescence, higher = more signal;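 further: score combines 667 nm spot fluorescence with signal to noise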
# [7] = tested on: Neuregulin-1 EGF-like domain; assay: small molecules binding NRG1 EGF domain – biochemical, small-molecule microarray, 635 nm fluorescence, primary screen (AID 1081); settings: higher = more signal;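 further: binding of the protein to compounds printed on small-molecule microarray slides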
# [8] = FRG1 expression reporter modulators in myotubes – cell-based, C2C12 myotubes, firefly/Renilla luciferase, luminescence, FRG1 inhibition for FSHD, primary screen (AID 1084); settings: FRG1 promoter luciferase, higher = more signal, called active from +8 up or from −8 down
# [9] = small molecules captured by biotinylated probe aFST – biochemical, small-molecule microarray, fluorescence 635/667, stem cell growth factor project, primary screen (AID 1086); settings: higher = more signal;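 further: score merges 667 nm fluorescence with signal-to-noise of each printed compound spot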
# [10] = binders of probe aHhip on microarray, primary screen, stem cell growth factor project, biochemical, small-molecule microarray, fluorescence 635/667 (AID 1087); settings: higher = more signal;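 further: score merges spot fluorescence at 667nm with spot signal to noise ratio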
# Chain of Neurogenic locus notch homolog protein 2 (Homo sapiens) (Q04721 whole entry, looked up, canonical isoform): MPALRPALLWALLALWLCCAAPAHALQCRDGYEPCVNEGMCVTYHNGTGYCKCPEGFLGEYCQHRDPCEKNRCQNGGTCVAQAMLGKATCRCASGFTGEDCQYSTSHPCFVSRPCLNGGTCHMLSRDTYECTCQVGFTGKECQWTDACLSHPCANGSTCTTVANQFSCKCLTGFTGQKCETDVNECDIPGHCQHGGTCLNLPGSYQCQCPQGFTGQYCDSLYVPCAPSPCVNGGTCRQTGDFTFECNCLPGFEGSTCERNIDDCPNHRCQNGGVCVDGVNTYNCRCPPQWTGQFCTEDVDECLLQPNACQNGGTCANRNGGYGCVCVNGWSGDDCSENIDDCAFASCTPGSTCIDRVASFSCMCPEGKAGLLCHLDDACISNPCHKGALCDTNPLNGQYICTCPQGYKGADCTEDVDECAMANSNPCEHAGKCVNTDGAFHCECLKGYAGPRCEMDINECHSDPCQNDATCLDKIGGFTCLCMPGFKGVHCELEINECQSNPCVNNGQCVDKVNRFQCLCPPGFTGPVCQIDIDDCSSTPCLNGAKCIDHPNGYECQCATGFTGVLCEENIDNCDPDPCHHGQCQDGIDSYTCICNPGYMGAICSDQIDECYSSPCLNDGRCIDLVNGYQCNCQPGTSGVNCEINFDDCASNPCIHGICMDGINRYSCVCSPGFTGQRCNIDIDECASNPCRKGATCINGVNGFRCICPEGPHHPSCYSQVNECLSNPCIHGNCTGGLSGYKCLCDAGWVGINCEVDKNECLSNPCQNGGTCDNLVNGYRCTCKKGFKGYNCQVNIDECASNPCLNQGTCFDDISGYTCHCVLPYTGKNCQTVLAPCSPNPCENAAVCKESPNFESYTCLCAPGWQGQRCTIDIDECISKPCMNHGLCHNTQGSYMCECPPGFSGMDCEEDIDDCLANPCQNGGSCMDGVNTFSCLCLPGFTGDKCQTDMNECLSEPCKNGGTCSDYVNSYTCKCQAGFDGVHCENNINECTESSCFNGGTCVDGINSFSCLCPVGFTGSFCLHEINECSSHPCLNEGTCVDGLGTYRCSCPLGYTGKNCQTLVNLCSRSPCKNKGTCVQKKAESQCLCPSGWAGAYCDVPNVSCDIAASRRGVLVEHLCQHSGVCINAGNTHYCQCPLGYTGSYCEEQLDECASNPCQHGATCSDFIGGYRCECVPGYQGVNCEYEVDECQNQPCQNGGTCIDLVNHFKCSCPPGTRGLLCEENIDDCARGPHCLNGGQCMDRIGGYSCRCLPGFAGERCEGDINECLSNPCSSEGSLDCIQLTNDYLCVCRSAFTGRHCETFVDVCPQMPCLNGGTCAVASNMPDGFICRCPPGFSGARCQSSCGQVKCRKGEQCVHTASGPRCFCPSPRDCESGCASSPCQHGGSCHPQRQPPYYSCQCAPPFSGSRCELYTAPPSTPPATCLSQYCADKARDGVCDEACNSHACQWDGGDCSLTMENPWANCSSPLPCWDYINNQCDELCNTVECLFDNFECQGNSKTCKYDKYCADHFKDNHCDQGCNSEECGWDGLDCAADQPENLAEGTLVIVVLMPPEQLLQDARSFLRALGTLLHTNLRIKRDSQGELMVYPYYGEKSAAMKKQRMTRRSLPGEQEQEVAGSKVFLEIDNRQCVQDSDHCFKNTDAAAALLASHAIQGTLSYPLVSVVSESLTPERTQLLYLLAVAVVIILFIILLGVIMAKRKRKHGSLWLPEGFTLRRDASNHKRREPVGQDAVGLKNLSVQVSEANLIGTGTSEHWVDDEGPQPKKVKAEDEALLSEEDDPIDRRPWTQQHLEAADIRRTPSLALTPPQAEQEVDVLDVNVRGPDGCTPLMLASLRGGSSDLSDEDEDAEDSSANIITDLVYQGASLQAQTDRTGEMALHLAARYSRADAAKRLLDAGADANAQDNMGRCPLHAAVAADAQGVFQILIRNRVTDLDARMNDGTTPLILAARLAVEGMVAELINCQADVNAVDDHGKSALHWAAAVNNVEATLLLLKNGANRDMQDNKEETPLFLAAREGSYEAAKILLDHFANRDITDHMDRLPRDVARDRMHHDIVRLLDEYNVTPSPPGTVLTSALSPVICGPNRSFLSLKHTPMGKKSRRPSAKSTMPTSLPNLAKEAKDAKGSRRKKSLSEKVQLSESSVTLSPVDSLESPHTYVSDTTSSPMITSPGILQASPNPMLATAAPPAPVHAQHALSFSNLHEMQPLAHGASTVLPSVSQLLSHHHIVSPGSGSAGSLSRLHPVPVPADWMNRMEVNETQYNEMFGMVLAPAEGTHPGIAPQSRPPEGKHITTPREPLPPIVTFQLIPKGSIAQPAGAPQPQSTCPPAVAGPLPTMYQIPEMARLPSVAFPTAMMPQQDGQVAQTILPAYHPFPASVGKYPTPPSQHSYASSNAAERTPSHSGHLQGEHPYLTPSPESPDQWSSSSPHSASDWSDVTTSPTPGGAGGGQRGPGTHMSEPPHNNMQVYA
# Chain of Pro-neuregulin-1, membrane-bound isoform (Homo sapiens) (Q02297 whole entry, looked up, the tested form may be a part, canonical isoform): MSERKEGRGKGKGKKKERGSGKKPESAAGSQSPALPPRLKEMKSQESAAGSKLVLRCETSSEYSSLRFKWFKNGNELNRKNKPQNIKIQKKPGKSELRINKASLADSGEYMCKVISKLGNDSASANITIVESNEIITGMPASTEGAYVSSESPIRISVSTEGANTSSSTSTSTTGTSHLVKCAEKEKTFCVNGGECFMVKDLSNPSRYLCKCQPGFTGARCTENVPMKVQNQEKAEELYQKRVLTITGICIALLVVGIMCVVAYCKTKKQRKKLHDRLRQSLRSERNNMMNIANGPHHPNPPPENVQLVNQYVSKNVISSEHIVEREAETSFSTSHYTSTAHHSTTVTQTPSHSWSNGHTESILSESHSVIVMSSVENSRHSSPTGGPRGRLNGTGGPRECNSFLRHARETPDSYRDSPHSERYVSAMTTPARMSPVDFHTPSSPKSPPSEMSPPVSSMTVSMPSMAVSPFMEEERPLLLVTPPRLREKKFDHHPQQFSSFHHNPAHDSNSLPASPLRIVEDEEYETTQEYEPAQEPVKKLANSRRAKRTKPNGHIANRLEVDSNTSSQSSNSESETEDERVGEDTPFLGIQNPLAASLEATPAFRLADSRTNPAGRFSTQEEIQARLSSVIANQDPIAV
SMILES,composite z-score [1],composite z-score [2],composite z-score [3],composite z-score [4],composite z-score [5],composite z-score [6],composite z-score [7],z-score [8],composite z-score [9],composite z-score [10]
C=CC[C@@]1(C(=O)NCCCOC)N=C(c2ccc(OCCCO)cc2)O[C@@H]1c1ccccc1,0.513,1.09,0.0679,-0.562,-0.0215,1.84,1.15,-1.24 (inactive),0.74,0.712
CCCCC(CC)C(O)C1C=CC2C(=O)N(c3ccccc3)C(=O)C2N1Nc1ccccc1F (stereo not given),0.0758,0.39,0.151,0.972,1.54,-0.144,1.21,0.39 (inactive),0.727,-0.123
O=C(Cc1ccccc1)[C@H]1C2C=CCCC(c3ccccc3)=C2CN1Cc1ccccc1 (stereo not given in full),-0.138,1.24,-0.085,0.0623,-0.0515,-0.473,-0.122,-1.2 (inactive),-0.205,0.0722
CCCCCN1CC=CC23O[C@@H]4/C=C\CCCOC(=O)C4[C@H]2C(=O)N(C(C)CO)[C@@H]3C1=O (stereo not given in full),0.378,-1.3,-0.219,-0.756,-0.814,1.15,1.16,-0.508 (inactive),-0.738,-0.399
COCCCNC(=O)[C@@]1(CCC(=O)OC(C)(C)C)N=C(c2ccc(OCCCO)cc2)O[C@H]1c1ccccc1N=[N+]=[N-],0.913,1.5,0.0999,1.14,1.41,1.9,1.4,2.62 (inactive),1.03,0.0053
CC1CC/C=C\[C@H]2OC34C=CCN(Cc5ccccc5)C(=O)[C@H]3N(C(CO)C(C)C)C(=O)[C@@H]4C2C(=O)O1 (stereo not given in full),0.342,-0.153,-0.049,-0.0095,-0.68,0.491,1.39,1.32 (inactive),-0.368,-0.0169
COC(=O)[C@@]1(Cc2ccc(OC)cc2)[C@H]2c3cc(C(=O)N4CCCC4)n(CCO)c3C[C@H]2CN1C(=O)c1ccccc1,0.0734,-0.562,0.418,1.18,1.55,1.77,0.764,1.45 (inactive),0.691,0.34
N#Cc1ccc(NN2C(C(O)c3ccc(Br)cc3)C=CC3C(=O)N(c4ccccc4)C(=O)C32)cc1 (stereo not given),1.36,0.288,0.254,0.73,1.58,1.74,0.976,-2.87 (inactive),0.907,-0.182
C=C[C@H]1C(C(=O)OCC)=CC[C@@H](c2ccccc2)N1S(=O)(=O)c1ccc(C)cc1,0.131,0.431,0.16,0.693,1.25,1.04,0.779,-3.11 (inactive),0.992,-0.266
CCCCC(CC)C(O)C1C=CC2C(=O)N(C)C(=O)C2N1Nc1ccccc1 (stereo not given),-0.245,0.0145,-0.0454,0.264,0.846,0.517,1.16,-0.373 (inactive),0.388,-0.0994
CCCNC(=O)[C@@H]1c2ccccc2C(=O)N(Cc2ccc(OC(F)(F)F)cc2)[C@H]1c1ccc(CO)cc1,0.193,-0.392,0.0295,0.0505,0.634,0.33,1.24,-1.88 (inactive),0.0347,-0.0237
CCCCC[C@H]1OC[C@@]23C=C(Br)[C@@H](CC12)[C@@]1(CO1)C3=O (stereo not given in full),-0.41,0.878,-0.2,-0.112,-0.308,-0.556,-0.497,0.201 (inactive),-0.252,-0.132
Cc1ccc(F)cc1S(=O)(=O)N[C@@H]1CCN(Cc2ccc(Br)cc2)C1,-0.414,0.673,-0.23,-0.207,0.414,-0.107,0.035,-2.08 (inactive),0.258,-0.0994
CC(C)=C1C(=O)C(c2ccccc2)=C2CN3C(=O)N(CCc4ccccc4)C(=O)[C@]3(Cc3ccc(C(F)(F)F)cc3)[C@H]21,1.11,-0.192,0.0977,-0.122,0.816,0.757,0.844,0.845 (inactive),0.693,0.281
CC1CC/C=C\[C@H]2OC34C=CCN(c5ccc(Cl)cc5)C(=O)[C@H]3N(C(C)CO)C(=O)[C@]4(C)C2C(=O)O1 (stereo not given in full),0.0528,-0.591,-0.143,-0.172,-0.807,-0.154,0.886,0.242 (inactive),-0.732,-0.0618
CCCC[C@@H]1C[C@H]1[C@@H](NC(=O)c1cccs1)c1ccccc1C(F)(F)F,0.015,0.871,0.326,0.256,0.803,1.8,1.1,-0.0362 (inactive),-0.517,-0.115
COc1ccc(C#Cc2ccc3c(c2)[C@]2(C(=O)N3)[C@H](c3ccc(OCCO)cc3)N3[C@H](c4ccccc4)[C@H](c4ccccc4)OC(=O)[C@H]3[C@@H]2C(=O)NC[C@H](O)c2ccccc2)cc1,-0.338,0.411,-0.0276,0.422,1.16,1.55,1.13,-0.164 (inactive),0.547,-0.236
COc1ccc(C#Cc2ccc3c(c2)[C@]2(C(=O)N3)[C@H](C(=O)O)[C@H]3C(=O)O[C@H](c4ccccc4)[C@H](c4ccccc4)N3[C@@H]2c2ccc(O)cc2)cc1,0.499,0.928,-0.0557,0.221,-0.0571,0.418,1.28,0.247 (inactive),0.105,-0.134
O=C(O)[C@@H]1C[C@@H]2C(=O)N3CCC[C@H]3C(=O)N2[C@@H]1c1ccc(O)cc1,1.18,0.607,-0.0058,0.0314,0.0995,0.956,1,7.28 (inactive),0.387,0.35
O=C1O[C@H](c2ccccc2)[C@H](c2ccccc2)N2[C@H]1[C@@H](C(=O)O)[C@]1(C(=O)Nc3ccc(C#CCCO)cc31)[C@H]2c1ccccc1OCCO,-0.324,0.627,-0.0962,0.21,-0.0765,0.944,1.23,0.37 (inactive),-0.0238,-0.0994
COc1ccc([Si](C)(C)[C@@H]2[C@@H](CCO)O[C@]3(C(=O)N(Cc4ccccc4)c4ccc(N5CCOC5=O)cc43)[C@H]2C)cc1,-0.142,0.682,-0.0346,0.65,0.545,0.69,0.951,-4.48 (inactive),0.152,-0.226
O=C(O)[C@@H]1[C@@H]2C(=O)N(c3ccccc3)C(=O)[C@@H]2C[C@@H]1Sc1ccccc1,0.305,-0.534,-0.0833,0.105,-0.0593,-0.141,0.695,1.06 (inactive),-0.377,0.0505
